# In ChEMBL document CHEMBL1157539, “Thousands of chemical starting points for antimalarial lead identification” (Nature, 2010):
# Test system: Plasmodium falciparum
# Experiment: GSK_TCMDC: Inhibition of Plasmodium falciparum 3D7 in whole red blood cells, using parasite LDH activity as an index of growth. Test compounds present at 2uM
# Assay type: functional
row,SMILES,Inhibition [%]
1,O=S(=O)(Nc1cccc(CCN2CCC(N3CCCCC3)CC2)c1)c1ccc(-c2ccccc2)cc1,100
2,COc1ccc(-c2ccc(NC(=O)c3cccc(Cl)c3)cc2)cc1CN(C)CCN(C)C.O=C(O)C(F)(F)F,100
3,O=C(Cc1cccc(O)c1)Nc1ccc(-c2cccc(-c3nc4cc(C(F)(F)F)ccc4[nH]3)c2)cc1,86
4,COc1ccc2nccc([C@@H](O)CN3CCC(NC(=O)C(c4cc5ccccc5o4)N4CCN(c5ccccc5)CC4)CC3)c2c1 (stereo not given in full),99
5,Cc1c(C)n(Cc2ccccc2)c2ncnc(OC3CCN(CC(=O)NCC4CC4)CC3)c12,92
6,Cc1cnc(CN(Cc2ccc(-c3ccc(CNCCc4ccc(S(C)(=O)=O)cc4)cn3)cc2)C(=O)c2ccc([N+](=O)[O-])c(C)c2)cn1.O=C(O)C(F)(F)F,93
7,COc1ccc(-c2nnc(Sc3ccc(C#N)c([N+](=O)[O-])c3)n2CC(C)C)cc1,97
8,O=C(/C=C/c1ccc(Cl)c(Cl)c1)N1CCC(CCCN2CCC(c3c[nH]c4ccc(O)cc34)CC2)CC1,100
9,COc1ccc(NC(=O)[C@H](Cc2ccccc2)Nc2cc(C)nc(NCCc3ccccc3)n2)cc1.O=C(O)C(F)(F)F,98
10,CC(C)(C)c1ccc(NC(=O)c2ccc(CN3CCCN(Cc4cccc(O)c4)CC3)cc2)cc1.O=C(O)C(F)(F)F,100
11,Br.CC1CCC2(CC1)N=C(N)N=C(N)N2OCc1ccc(Br)c2ccccc12 (stereo not given),96
12,Cc1ccc(C)c(NC(=O)CC2C(=O)N(c3ccccc3)C(=S)N2Cc2ccco2)c1 (stereo not given),100
13,CCn1c(-c2nc(-c3ccc4c(c3)OCO4)cnc2N)nc2cnccc21,100
14,Cc1cc(Nc2ccc(C)c(C)c2)n2nc(C)nc2n1,95
15,CCN(CC)CCN(Cc1ccc(-c2ccc(C(F)(F)F)cc2)cc1)C(=O)c1c[nH]c2ccc(Br)cc12,90
16,COc1cc(O)c2c(=O)c(OC)c(-c3cccc(Cl)c3OCC(=O)O)oc2c1OC,100
17,COc1c(C2CCN(CCCCNC(=O)c3cc(-c4ccc(Cl)cc4)[nH]c3C)CC2)ccc2c1CCCC2,100
18,CN1CCN(c2ccnc3ccc(NC(=O)Nc4ccc(Cl)c(Cl)c4)cc23)CC1,97

row,SMILES,Inhibition [%]
1,O=C(NCc1ccc(C(=O)NCc2cccc3ccccc23)cc1)c1ccc(O)c(-c2ccc(Cl)c(Cl)c2)c1,100
2,CCc1cn2c3c(cc(C(=O)N[C@@H](Cc4ccccc4)[C@H](O)CNC4CCOCC4)cc13)N(C)S(=O)(=O)C2.O=CO,99
3,COc1ccc2ncc(Cl)c([C@@H](O)CN3CCC(NCc4cc5c(cn4)OCCO5)CC3)c2c1.Cl,100
4,O=C(Nc1ccccc1O)c1ccc(Oc2cccc(C(=O)Nc3ccccc3O)c2)cc1,97
5,N#Cc1ccc(CN2CCCN(Cc3cccc(NC(=O)c4cc5ccccc5s4)c3)CC2)cc1.O=C(O)C(F)(F)F,97
6,CN(C)CCNc1ncnc2c1[nH]c1ccc(Cl)cc12,100
7,CCCCCCCN1CCC(NC(=O)Nc2ccnc3ccc(OC)cc23)C(CO)C1.O=C(O)C(=O)O (stereo not given),94
8,CC1=C(C(=O)Nc2ccccc2)C(c2ccc([N+](=O)[O-])cc2)n2ncc(C(=O)Nc3ccccc3)c2N1 (stereo not given),86
9,O=C(c1cc2cccc([N+](=O)[O-])c2[nH]1)N1CCC(CCN2CCC(c3c[nH]c4ccccc34)CC2)CC1,89
10,N#Cc1ccc(CN2CCCN(Cc3cccc(NC(=O)c4ccc(-c5ccccc5)cc4)c3)CC2)cc1.O=C(O)C(F)(F)F,88
11,CN(C)CCNC(=O)N1CCCN(c2ncnc3cc(-c4ccc(Cl)cc4)sc23)CC1.O=C(O)C(F)(F)F,98
12,CCCc1ccc(C2CCN(CCCCNC(=O)c3ccc(NC(=O)c4ccc(Cl)cc4)cc3)CC2)cc1,100
13,O=C(NCc1ccc(Cl)cc1)c1ccc(C(=O)NCC2CCCN2CC2CCCCC2)cc1.O=C(O)C(F)(F)F (stereo not given),97
14,Cl.O=c1cc(NCCCNCc2cc3ccccc3s2)[nH]c2ccccc12,89
15,COc1ccc2ncc(C#N)c(CCN3CCC(NCc4ccc5c(c4)OCCO5)CC3)c2c1.Cl,96
16,CC(C)Sc1ccc(Cl)cc1CON1C(=N)N=C(N)NC1(C)C.Cl,93
17,COc1ccc(-c2ccc(CNC(=O)c3ccc(Cl)cc3)c(F)c2)cc1CN1CCCN(C)CC1.O=C(O)C(F)(F)F,99
